The chains are these.
T1: RBFOX1 RRM (Homo sapiens, UniProt Q9NWB1 109-208)
T1 sequence: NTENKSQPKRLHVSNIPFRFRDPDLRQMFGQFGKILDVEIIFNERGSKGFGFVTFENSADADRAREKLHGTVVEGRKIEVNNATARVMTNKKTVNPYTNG

B1: CGCUACC (DNA:RNA)
RNA: GGGAGACCGGAAUUCAGAUUGUCCCGCUACCUUAAAUCCCGUCGUAGCCACCA
DNA 1: CAATCTGAATTCCGGTCTCCC
DNA 2: TGGTGGCTACGACGGGATT
B2: AGAGCCU (DNA:RNA)
RNA: B1 RNA with C25A, C27A, U28G, A29C, C31U
DNA 1: CAATCTGAATTCCGGTCTCCC
DNA 2: TGGTGGCTACGACGGGATT
B3: UAUGCGC (DNA:RNA)
RNA: B1 RNA with C25U, G26A, C27U, U28G, A29C, C30G
DNA 1: CAATCTGAATTCCGGTCTCCC
DNA 2: TGGTGGCTACGACGGGATT
B4: CUUCGUU (DNA:RNA)
RNA: B1 RNA with G26U, C27U, U28C, A29G, C30U, C31U
DNA 1: CAATCTGAATTCCGGTCTCCC
DNA 2: TGGTGGCTACGACGGGATT
B5: UCCGGCC (DNA:RNA)
RNA: B1 RNA with C25U, G26C, U28G, A29G
DNA 1: CAATCTGAATTCCGGTCTCCC
DNA 2: TGGTGGCTACGACGGGATT
B6: UUACUUG (DNA:RNA)
RNA: GGGAGACCGGAAUUCAGAUUGUCCUUACUUGUUAAAUCCCGUCGUAGCCACCA
DNA 1: CAATCTGAATTCCGGTCTCCC
DNA 2: TGGTGGCTACGACGGGATT
B7: GAGUGAG (DNA:RNA)
RNA: B1 RNA with C25G, G26A, C27G, A29G, C30A, C31G
DNA 1: CAATCTGAATTCCGGTCTCCC
DNA 2: TGGTGGCTACGACGGGATT
B8: CAGGUUU (DNA:RNA)
RNA: B6 RNA with U25C, U26A, A27G, C28G, G31U
DNA 1: CAATCTGAATTCCGGTCTCCC
DNA 2: TGGTGGCTACGACGGGATT
B9: CGCCAGG (DNA:RNA)
RNA: B1 RNA with U28C, C30G, C31G
DNA 1: CAATCTGAATTCCGGTCTCCC
DNA 2: TGGTGGCTACGACGGGATT

The results in this text go back to article PMC9911399, “Two distinct binding modes provide the RNA-binding protein RbFox with extraordinary sequence specificity”.

Numbering of substitutions follows the chain as printed; changes in the protein carry UniProt numbers. Over roughly 16,000 sequences, “ka relative to ugcaugu” has its median near 0.0091; the highest 2% begin near 0.032. Shown is part of a subset that was picked to be rich in the highest values.

The target of this experiment is T1, RBFOX1 RRM. The experiment can be described thus: EMSA; HiTS-Eq, 1 nM pool, 10 min; buffer printed only for the single-RNA assays: 10 mM Tris pH 7.5, 150 mM NaCl, 3.4 mM EDTA, 0.001% NP-40, 30 C. Particulars: tags: His6 N-terminal (pET28a); label: 5' 32P. The procedure, abridged: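 Purified RbFox RRM, wild type or mutant, was incubated for 10 min in 50 µL with 1 nM of a 5′-radiolabelled RNA pool carrying 7 randomized nucleotides, whose flanks were annealed to DNA oligonucleotides, over a series of increasing protein concentrations. Unbound RNA was resolved on 8% native PAGE, cut out, reverse-transcribed, barcoded by PCR and sequenced on an Illumina HiSeq 2500. Relative association constants were derived from changes in read counts for each RNA species versus the control reaction and normalised to the cognate motif.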
(In general: Mobility shift assays separate free from complexed probe on a gel.)
Take B1: the binding signal was 0.00834 KA relative to UGCAUGU.

Turning to B2, the binding signal was 0.00804 KA relative to UGCAUGU.

B3: the binding signal was 0.0181 KA relative to UGCAUGU.

As for B4, the binding signal was 0.0135 KA relative to UGCAUGU.

As for B5, the binding signal was 0.00966 KA relative to UGCAUGU.

For B6, the binding signal is 0.0182 KA relative to UGCAUGU.

Regarding B7, the binding signal was 0.0102 KA relative to UGCAUGU.

As to B8, the binding signal was 0.0116 KA relative to UGCAUGU.

Turning to B9, the binding signal is 0.0105 KA relative to UGCAUGU.
